Each structure is given as a SMILES string. A number with no mark means an inactive call. Where a call stands in place of a potency, no number is given. Active and inactive are the calls of the source. Calls follow the shape of the dose curve; as a rule, active = well fitted curve in the direction sought with a large enough effect in the repeat runs; inconclusive = weak or mixed curves; inactive = flat fitted curve, though single readings scatter.

This experiment is described as follows: qHTS assay to test for compound auto fluorescence at 460 nm (blue) in HepG2 cells (AID 720687). The conditions noted are these: autofluorescence 405/460 nm, 1 h; series mostly up to 91.3 µM; fluorescence, % of fluorescent control: at the top concentration. An excerpt:
U.S. Tox21 Program National Center for Advancing Translational Sciences [NCATS] NIH Chemical Genomics Center [NCGC] U.S. Environmental Protection Agency [EPA] National Institutes of Environmental Health Sciences [NIEHS] National Toxicology Program [NTP] U.S. Food and Drug Administration [FDA] Tox21 Assay Overview: Compound auto fluorescence often interferes with screening of the compound library against various biological targets and signaling pathways. Some of these compounds may have fluorophoric properties. Such properties may interfere with the assay outputs resulting in false positives and/or negatives. To decrease such complications and ensure the compound activities are relevant in terms of biological response, the Tox21 10K compound library was screened for auto fluorescence. From the fluorophores used as reporter signals in our screening assays, the auto fluorescence equivalencies of compounds against three fluorophores have been evaluated: Triamterene, Fluorescein and Rose Bengal sodium for blue, green and red fluorescence, respectively. The fluorescence intensities were measured using Excitation/Emission wavelengths at 405/460nm, 485/535nm and 540/590nm for blue, green and red labels, respectively. This assay includes the blue fluorescence data.
Tox21 Assay Protocol Summary: 2,000 HepG2 cells in 5 uL of culture medium (MEM containing 10% FBS) per well were dispensed into black wall/clear bottom 1536-well plates using a Multidrop Combi Dispenser (ThermoFisher Scientific, Waltham, MA). The assay plates were incubated overnight at 37 C to allow cell attachment to the well bottom, followed by the transfer of 23 nL compound or DMSO vehicle by a pintool work station (Kalypsys , San Diego, CA). After the assay plates were incubated for 1 hr at 37 C and 5% CO2, fluorescence intensities in the assay plates were measured by an Envision (PerkinElmer, Shelton, CT) plate reader using three labels for measuring blue, green and red fluorescence at […] 460, 535 and 590 nm respectively.
On the technique in general: In qHTS, concentration-response curves come from the screen itself.
As for `C=CC(=O)OCCCCCCOC(=O)C=C`, the Potency result is “inactive”.

As for `O=C1Nc2ccccc2C1(c1ccc(O)cc1)c1ccc(O)cc1`, the “fluorescence, % of fluorescent control” value was 0.148%.

`Cc1c(O)cccc1C(=O)N[C@@H](CSc1ccccc1)[C@H](O)CN1C[C@H]2CCCC[C@H]2C[C@H]1C(=O)NC(C)(C)C`: the Potency entry is “inactive”.

Turning to `CC(C)(C)c1cc(C(C)(C)C)c(O)c(C(C)(C)C)c1`, the Potency result is “inactive”.

`CCOc1ccccc1C(N)=O`: the Potency entry is “inactive”.

Turning to `c1cnc2cc3c(cc2n1)C1CNCC3C1`, the “fluorescence, % of fluorescent control” value is 0.0275% [at 95.7 µM].

`CC1=C(C=O)C(C)(C)CC=C1`: the “fluorescence, % of fluorescent control” value was 0.0796% [at 95.7 µM].

In the case of `Cc1scc2c1N(C(=O)CN1CCN(C)CC1)c1ccccc1NC2=O`, the “fluorescence, % of fluorescent control” value is 0.137% [at 46 µM].

Regarding `O=C(Cl)c1cccc(C(=O)Cl)c1`, the Potency entry was “inactive”.

For the compound `Clc1ccc2c(c1)C(N1CCNCC1)=Nc1ccccc1O2`, the Potency entry was “inactive”.

In the case of `OCCN1CCNCC1`, the Potency entry was “inactive”.

Take `CC1=CC(=O)c2ccccc2C1=O`: the Potency entry is “inactive”.

For the compound `CCCCCCC(O)CCCCCCCCCCC(=O)O` (stereo not given), the Potency entry was “inactive”.

Turning to `CC(C)CCOC(=O)c1ccc(N(C)C)cc1`, the “fluorescence, % of fluorescent control” value is -0.0938% [at 46 µM].

Consider `CC(=O)C1=C(C)[C@@H]2C[C@@]3(C1)[C@H](C)CC[C@H]3C2(C)C`, for which the Potency entry is “inactive”.

As to `NC(N)=Nc1nc(CSCC/C(N)=N/S(N)(=O)=O)cs1`, the Potency entry was “inactive”.

Regarding `O=C(O)c1cccc(C(=O)O)c1`, the Potency result was “inactive”.

With `CCN(CC)C(=O)Nc1ccc(OCC(O)CNC(C)(C)C)c(C(C)=O)c1` (stereo not given), the “fluorescence, % of fluorescent control” value is -0.247% [at 46 µM].

With `NNCCc1ccccc1`, the Potency entry was “inactive”.

In the case of `CC[C@@H](N)CO`, the “fluorescence, % of fluorescent control” value is -0.0488% [at 95.7 µM].

Regarding `CC(C)(C)NCC(O)c1cc(O)cc(O)c1` (stereo not given), the “fluorescence, % of fluorescent control” value is 0.998% [at 46 µM].

With `N[C@@H]1CONC1=O`, the “fluorescence, % of fluorescent control” value was 4% [at 46 µM].

For the compound `CC(=O)N[C@@H](CS)C(=O)O`, the Potency entry was “inactive”.

As for `CCCCN(CCO)CCCC`, the “fluorescence, % of fluorescent control” value was -0.0371% [at 95.7 µM].

Take `CCCCC/C=C/CC1CC(=O)OC1=O` (stereo not given): the “fluorescence, % of fluorescent control” value was -0.0065%.

Consider `COC(c1ccccc1)(c1ccccc1)[C@H](Oc1nc(C)cc(C)n1)C(=O)O`, for which the “fluorescence, % of fluorescent control” value is -0.0128% [at 46 µM].

For the compound `O=C(OCc1ccccc1)c1ccc(O)cc1`, the Potency entry was “inactive”.

On to `CCN1CCCC1CNC(=O)c1cc(S(=O)(=O)CC)c(N)cc1OC` (stereo not given), for which the “fluorescence, % of fluorescent control” value was 0.103% [at 46 µM].

`O=C(O[C@@H]1Cc2c(O)cc(O)cc2O[C@@H]1c1cc(O)c(O)c(O)c1)c1cc(O)c(O)c(O)c1`: the Potency entry was “inactive”.

Take `BrC1CCC(Br)C(Br)CCC(Br)C(Br)CCC1Br` (stereo not given): the Potency result was “inactive”.

With `CN1C(=O)c2ccc([N+](=O)[O-])cc2C1=O`, the “fluorescence, % of fluorescent control” value is 0.195%.

For `CC(=O)CC(C)=O`, the “fluorescence, % of fluorescent control” value was 0.0143% [at 95.7 µM].

For `C=CS(=O)(=O)O`, the Potency entry was “inactive”.

As to `CC(C(O)c1ccc(O)cc1)N1CCC(Cc2ccccc2)CC1` (stereo not given), the “fluorescence, % of fluorescent control” value was 0.0634% [at 46 µM].

With `OCCOCCN1CCN(C(c2ccccc2)c2ccc(Cl)cc2)CC1` (stereo not given), the Potency result is “inactive”.

Take `O=C1OC2(c3ccc(O)cc3Oc3cc(O)ccc32)c2ccccc21`: the Potency entry was “inactive”.

Take `C/C=C/c1ccc(OCC)c(O)c1`: the “fluorescence, % of fluorescent control” value is 0.146%.

For the compound `COc1cc(C(=S)N2CCOCC2)ccc1O`, the “fluorescence, % of fluorescent control” value is -0.0947% [at 46 µM].

For the compound `NC(=Nc1ccccc1)Nc1ccccc1`, the Potency entry was “inactive”.

Take `CCCOC(=O)c1cc(O)c(O)c(O)c1`: the Potency result was “inactive”.

Values taken from PubChem BioAssay (Tox21).
